mcGAS inh = mouse cGAS inhibition by luminescence; 160,000 tested, 0.15% active; AID 1259399; recombinant cGAS, Kinase-Glo ATP depletion luminescence; inhibition, % at 12.5 µM; Q8C6L5
Target sequence (Q8C6L5 whole entry, looked up): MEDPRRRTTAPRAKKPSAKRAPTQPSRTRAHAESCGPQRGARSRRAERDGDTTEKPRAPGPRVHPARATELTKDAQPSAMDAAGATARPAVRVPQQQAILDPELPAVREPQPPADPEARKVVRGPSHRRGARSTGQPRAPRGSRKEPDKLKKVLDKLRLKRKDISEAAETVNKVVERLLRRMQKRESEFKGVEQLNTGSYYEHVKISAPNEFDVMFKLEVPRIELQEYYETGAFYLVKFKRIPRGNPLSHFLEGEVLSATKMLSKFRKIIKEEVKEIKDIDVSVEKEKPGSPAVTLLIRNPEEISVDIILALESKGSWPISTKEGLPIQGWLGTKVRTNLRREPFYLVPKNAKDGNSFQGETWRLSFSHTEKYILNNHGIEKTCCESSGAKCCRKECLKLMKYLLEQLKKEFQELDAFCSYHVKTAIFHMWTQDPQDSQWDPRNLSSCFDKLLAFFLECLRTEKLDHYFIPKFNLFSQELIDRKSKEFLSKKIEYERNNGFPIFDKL
NPYLR7 agonist = mosquito NPYLR7 agonism. activation, % at 10 µM. HEK293T NPYLR7/Galpha15, GCaMP6s calcium fluorescence. 270,000 tested, 0.15% active; in the data active = activation above about 40%
hcGAS lum = human cGAS inhibition; recombinant h-cGAS, ATP depletion, Kinase-Glo luminescence; inhibition, % at 12.5 µM; 290,000 tested, 0.081% active; AID 1259398
Numbers stand for hits; . = inactive; / = no result given; ! = a repeat was not active. Only some compounds are listed: those with a hit (about 0.3% of all), similar ones and a draw of the others. Cut-off read from the data, not from the text of the source, unless noted: active = inhibition above about 40%; inactive = the rest.

SMILES	mcGAS inh	NPYLR7 agonist	hcGAS lum
COc1ccc(C)cc1-n1c(SCC(=O)O)nnc1-c1cc(C)nn1C	.	.	44.2
CCCOc1ccc(C=O)c(O)c1	/	.	.
C=C1N(C2CCCCC2)C(=O)OC12CCCCC2	.	/	.
Cc1cc(C(=O)NCCc2ccccc2)n2nc(C(C)(C)C)cc2n1	.	.	.
O=C(c1cccc(Cl)c1)N1CCCC(OCc2ccc(F)cc2)C1 (stereo unspecified)	.	.	.
O[C@@H]1CN(Cc2ccncc2Cl)CC[C@H]1c1ccc2c(c1)OCO2	/	48.6	.
COc1cccc(C(=O)Oc2ccc3c(c2)O/C(=C\c2ccc(C)o2)C3=O)c1	.	.	.
O=c1ccccn1Cc1nc(-c2cc(Br)cs2)no1	.	.	.
CCOc1ccc2cc(-c3nc4ccccc4s3)c(=O)oc2c1	.	.	.
CCCc1nc(C(=O)N2CCCC(c3[nH]ncc3CC)C2)cs1 (stereo unspecified)	.	.	.
CNN=Cc1cc(Br)cc(Br)c1O	.	.	.
CC1(C)CC(c2nccn2CCOc2ccccc2)CCO1 (stereo unspecified)	/	.	.
O=C1c2cccc3c(NCC(O)CCl)ccc(c23)C(=O)N1c1ccccc1 (stereo unspecified)	.	94!	.
N#CC(C#N)=CC(=N)C(C#N)c1cc(O)c(O)c(O)c1 (stereo unspecified)	51.1	.	.
COc1ccc(CCN2C3CCC2CC(NC(=O)C24CC[C@@](C)(C(=O)O2)C4(C)C)C3)cc1OC (stereo partly specified)	.	.	.
CCCCC(=O)Nc1cc([N+](=O)[O-])ccc1OC	/	.	.
O=C(OC[C@H]1O[C@H](OC(=O)c2cc(O)c(O)c(OC(=O)c3cc(O)c(O)c(O)c3)c2)[C@H](OC(=O)c2cc(O)c(O)c(OC(=O)c3cc(O)c(O)c(O)c3)c2)[C@@H](OC(=O)c2cc(O)c(O)c(OC(=O)c3cc(O)c(O)c(O)c3)c2)[C@@H]1OC(=O)c1cc(O)c(O)c(OC(=O)c2cc(O)c(O)c(O)c2)c1)c1cc(O)c(O)c(OC(=O)c2cc(O)c(O)c(O)c2)c1	/	.	51.3
Cc1ccnc(SCc2cc(=O)c(OC(=O)Cc3ccc(F)cc3)co2)n1	40	.	.
Cc1ccc(NC2C=CS(=O)(=O)C2)cc1C (stereo unspecified)	.	110	.
NC(=O)c1c(SCc2ccccc2)sc2c(O)cc(=O)[nH]c12	.	.	.
CCONC(=O)c1csc(CSc2nnc(-c3ccncc3)n2-c2cccc(Cl)c2)n1	.	.	.
O=c1[nH]c(=S)[nH]c2c1C(c1cccc([N+](=O)[O-])c1)c1c([nH]c(=S)[nH]c1=O)O2	55	.	.
O=C(NC1CCCCC1N1C(=O)CSC1=O)c1ccc2nsnc2c1 (stereo unspecified)	/	.	.
Cc1cc(C)cc(-n2nnc3c(=O)n(Cc4ccc(C(F)(F)F)cc4)cnc32)c1	.	.	.
O=C(Nc1ccc(Cl)cn1)c1ccc(Cn2cc(Br)c([N+](=O)[O-])n2)cc1	/	.	.
SMILES	mcGAS inh	NPYLR7 agonist	hcGAS lum
C/C=C(\C)C(=O)N1CCN(c2cc(S(=O)(=O)N(CC)CC)ccc2OC)CC1	.	.	.
Cc1c(F)cccc1N1C(=O)CSC1c1ccccc1N (stereo unspecified)	/	.	.
O=C(NCCc1nc2ccccc2n1Cc1ccccc1Cl)c1ccco1	.	.	.
Cc1occc1C(=O)OCC(=O)N1CC(=O)Nc2cc(C(F)(F)F)ccc21	/	.	.
CN(Cc1nccn1C(F)F)C(=O)/C=C/c1cccc(F)c1	/	.	.
FC(F)(F)c1cc(-c2cccs2)nc2ncnn12	.	94.7	.
CCc1nnc(NC(=O)c2cc(C)no2)s1	46.0	.	.
OCC1(CCc2ccccc2)CCCN(c2cnc3ccccc3n2)C1 (stereo unspecified)	.	.	.
Cc1cc(C)nc(SCc2cc(=O)c(OC(=O)c3ccccc3Cl)co2)n1	.	.	.
Cc1ccnc(SCc2cc(=O)c(OC(=O)Cc3cccc4ccccc34)co2)n1	60	.	.
CC(NC(=O)c1cc(COc2c(F)cccc2F)on1)c1ccccc1Cl (stereo unspecified)	.	.	.
CC(C)C(C)NC(=O)CSc1nc2ccccc2o1 (stereo unspecified)	.	.	.
Cc1cc(C)nc(SCc2cc(=O)c(OC(=O)Cc3ccccc3)co2)n1	87	.	.
COc1cc2c(cc1OC)C(c1c(F)cccc1Cl)N(C(=O)C(C)(C)C)CC2 (stereo unspecified)	.	.	.
COc1ccc(Oc2nc3c(C)cccn3c(=O)c2/C=C(\C#N)c2nc3ccccc3s2)cc1	.	.	.
O=C1c2ccccc2C(=O)c2c1ccc(O)c2O	/	.	.
O=C(NCCN1CCCC1)C1(c2ccc(F)cc2)CCOCC1	/	.	.
Cc1cc2ncc(CNCc3cccc4c3OCO4)cn2n1	/	.	.
CC(=O)Oc1c(-c2ccc(NC(=O)C3CCCC3)cc2)c(-c2ccc(F)cc2)nn1-c1ccccc1C	.	.	.
CCOc1cc(-c2nn(CN3CCOCC3)c(=S)o2)cc(OCC)c1OCC	/	.	.
Cc1nn(-c2ccccc2)c(C)c1-c1ccnc(NCCC2CCCN2C)n1 (stereo unspecified)	/	.	.
NCCNc1ccc2c3c(cccc13)C(=O)N(c1ccc(Cl)cc1)C2=O	/	104	.
CCOc1cc(Cl)c(S(=O)(=O)NC(C)C)cc1Cl	/	.	.
O=c1c2ccc(-c3cccnc3)nc2[nH]n1-c1ccccc1	/	.	.
COc1ccc(S(=O)(=O)Oc2ccccc2CN(C(=O)Nc2ccccc2OC)C2CC2)cc1	.	.	.
SMILES	mcGAS inh	NPYLR7 agonist	hcGAS lum
Cc1cc(Cl)c(C(=O)Nc2cccc(C)c2C)cn1	/	.	.
O=c1[nH]cnc2c1C(c1cccc([N+](=O)[O-])c1)c1c(nc[nH]c1=O)O2	.	.	.
CN(C)S(=O)(=O)c1ccc(C(=O)Nc2ccc3c(c2)C(=O)c2ccccc2C3=O)cc1	104.5	.	.
CC(C)NC(=O)CCN(CC1CCCO1)C(=O)c1cc(-c2cccc(Cl)c2)on1 (stereo unspecified)	.	/	.
Cc1cc(C(=O)NC(c2ccccc2)c2ccccc2)n2nc(C(C)(C)C)cc2n1	59.1	.	.
Cc1c(C(=O)N2c3ccccc3CC2C)sc2nc(-c3ccc(F)cc3)cn12 (stereo unspecified)	.	.	.
COc1ccc(CN2C3CCC2CC(NC(=O)C24CC[C@@](C)(C(=O)O2)C4(C)C)C3)c(OC)c1 (stereo partly specified)	76.4	.	.
COc1ccc(CCNC(=O)c2ccc(CSc3nc(Cl)cc(N4CCN(c5cccc(C(F)(F)F)c5)CC4)n3)cc2)cc1OC	.	.	.
CCOc1c(Cl)cc(C(=O)N2CCN(S(=O)(=O)c3ccc4c(c3)CCCC4)CC2)cc1OC	.	.	.
CCN(CC)CCNC(=O)c1c(C)[nH]c(/C=C2/C(=O)Nc3ccc(F)cc32)c1C	/	60.4	.
CCn1nc(-c2cc(Br)cs2)nc2c(=O)n(C)c(=O)nc1-2	60.2	.	.
CSc1nnc2c(n1)OC(c1cc(Br)c(OC(=O)c3ccc([N+](=O)[O-])cc3)c(Br)c1)Nc1ccccc1-2 (stereo unspecified)	41.7	.	.
